Results on 40 molecules are retold here after PubChem BioAssay (NCI).

Each structure is given as a SMILES string. “And” between values parts separate entries of the source, which are not always exact repeats. Equal values may be shown once. About 83,000 compounds went through this panel and 20% of them were active in at least one assay; those are over-represented in the sample as a whole.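 Results are percent growth after 48 hours of single-concentration exposure. 100 means growth as in untreated cells, lower positive values show inhibition; negative values down to -100 show cell death.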 Unmarked numbers belong to inactive results. The source made the active and inactive calls. How the source made its calls: active means growth percent below 10; inactive means the rest.

The experiment relates to MDA-MB-468 breast. The experiment in a line: NCI-60 one-dose screen, 48 h (100 = growth as untreated, 0 = no growth, -100 = all killed). The conditions noted are these: 10 µM unless noted.
On to `Cc1nc2ccccc2c(/C=C/c2ccc(Cl)cc2)c1C(=O)/C=C/c1ccc(Cl)cc1`, for which the growth was -50.9% (active).

As for `OCc1cnccc1NCCCCOc1ccc(Oc2ccccc2)cc1`, the growth was 30.5%.

For `COc1ccc(OC)c(Nc2nc3nonc3nc2Nc2cc(OC)ccc2OC)c1`, the growth is 63.1%.

Turning to `CN1CCN(Cc2ccc(NC(=O)c3cncc(C#Cc4cnc(N)c5cccnc45)c3)cc2C(F)(F)F)CC1`, the growth was 15.8%.

`Clc1ccc(-c2nnc(COc3ccccc3Cl)o2)cc1`: the growth was 93.7%.

In the case of `O=C(CCCCCCCCC(=O)N/N=C\c1ccccc1O)N/N=C\c1ccccc1O`, the growth was -28.4% (active).

Turning to `O=C(/C=C/c1cccc([N+](=O)[O-])c1)c1ccc(Nc2nc(N3CCCCC3)nc(N3CCCCC3)n2)cc1`, the growth was 121%.

Turning to `COc1ccc(C2C=C(c3ccc(Cl)cc3)N=C3SC=C(C)N32)c(Br)c1` (stereo not given), the growth is 8.58% (active).

Consider `COc1cc2ncnc3c2cc1OCCCCCN(C)Cc1ccc(Br)cc1N3`, for which the growth was -26.6% (active).

Turning to `O=C(O)CCCCc1ccc([N+](=O)[O-])cc1`, the growth is 107% and 115%.

For the molecule `Cc1ccc(C)c(CCO)c1`, the growth was 93.5%.

On to `COC(=O)[C@@H]1CCCN1C(=O)[C@@H]1CCCN1C(=O)[C@H](Cc1ccccc1)NC(=S)Nc1cc(C(F)(F)F)cc(C(F)(F)F)c1`, for which the growth is 89%.

As to `CCCCNC(=O)NS(=O)(=O)Cc1ccccc1`, the growth is 112%.

For `COc1cc(OC)c2cc(C(=O)O)c(=O)oc2c1`, the growth is 99.9%.

For the molecule `O=c1[nH]c2cc(Cl)ccc2n1C1CCN(c2ccc3nnc(Cl)n3n2)CC1`, the growth was 85.3%.

For `CS(=O)(=O)Nc1cc(-c2ccc3ncnc(Nc4c(Cl)ccc5c4OCO5)c3c2)cnc1Cl`, the growth was -74.3% (active).

Regarding `CCN(C(=O)Nc1cccc2ccccc12)c1ccccc1`, the growth was 99.7%.

In the case of `COc1ccc(-c2cc(-c3ccc(Cl)cc3)nc(SCCCC(=O)NO)n2)cc1`, the growth is -56.2% (active).

As for `CN(C)CCCn1c(=O)c2ccccc2c2ccccc21`, the growth is 66%.

Take `C=C1C(=O)O[C@H]2[C@H]1CC/C(CNS(=O)(=O)c1cccc3ccccc13)=C\CC[C@@]1(C)O[C@@H]21`: the growth is 1.44% (active).

For `Cc1ccc2c(c1)ncn2-c1ncnc2c1CC(C)c1ccccc1N2C` (stereo not given), the growth is 38%.

In the case of `O=[N+]([O-])c1ccc(NC(c2ccccc2)c2ccc3cccnc3c2O)cc1` (stereo not given), the growth was -28.9% (active).

Consider `COc1cccc(/C=C2\Cc3ccccc3C2=O)c1`, for which the growth was 99.6%.

As to `FC(F)(F)c1cccc(-c2nnn(Cc3cc(-c4cccc(Cl)c4)no3)n2)c1`, the growth was 102%.

Turning to `CCOC(=O)CC(S(=O)(=O)c1ccccc1)S(=O)(=O)c1ccccc1`, the growth is 23.2%.

With `COc1cc(/C=C2\CCCC3=C2N=C2SC(C)=CN2C3c2cc(OC)c(OC)c(OC)c2)cc(OC)c1OC` (stereo not given), the growth is -20.7% (active).

As for `O=C(NCCNC(=O)c1ccc(Cl)cc1Cl)c1ccc(Cl)cc1Cl`, the growth was 104%.

Take `CCOC(=O)c1nn(CC(O)c2ccccc2)c(NC(=O)Nc2cccc(F)c2)c1C` (stereo not given): the growth is 94.6%.

`Cc1ccc(OCc2occc2C(=O)N2CCOCC2)cc1`: the growth is 103%.

Take `CN(C(=S)S(=O)(=O)C12CC3CC(CC(C3)C1)C2)c1ccccc1`: the growth was 61.7%.

Take `Brc1c[n+](Cc2ccc3ccccc3c2)cn1Cc1ccc2ccccc2c1`: the growth was -29.1% (active).

With `CCOC(=O)c1coc(C(=O)OCC)c1C(=O)OCC`, the growth is 107%.

For the molecule `C=CC(=O)OCCCCCCCC`, the growth is 106%.

For `COc1cc(/C=C2\C(=O)Nc3cc(C)c(O)cc32)cc(OC)c1OC`, the growth is 29.3%.

As for `COc1cc(OC)c(NC(=O)C(Sc2nc(C)cc(C)c2C#N)c2ccccc2)cc1Cl` (stereo not given), the growth was 93.6%.

With `O=c1cc(Cl)nc2ccccn12`, the growth was 107%.

For `CCCCCCCCOC(=O)c1ccccn1`, the growth was 107%.

Regarding `NC1=Nc2ccccc2N(O)N1`, the growth was 102%.

For `Cc1cnc(NC(=O)Nc2cc(Br)c(C)cc2OC[C@@H]2CNCCO2)cn1`, the growth is -26.7% (active).

With `CCc1ccccc1-n1c(-c2ccc(Cl)cc2)cc(-c2ccc(Cl)cc2)c(C#N)c1=O`, the growth was 87.6%.
